Marburg entry inh – qHTS for inhibitors of binding or entry into cells for Marburg Virus; Marburg virus pseudotyped entry inhibition, cell reporter; AID 540276, 2011; hit rate 1.8% among 300,000; Potency, µM (top dose mostly 37.8 µM), most hits filed as inhibitors; calls by dose curve; tested in HEK293 cells
FMDV inh – High Throughput Screening for Foot and Mouth Disease Virus Antivirals. hit rate 1.2% among 410,000. Potency, µM (doses to about 57.9 µM), most hits filed as inhibitors. FMDV antiviral cell-based qHTS; calls by dose curve; tested in HEK293T cells; also: read-out not given here; nearly all actives have a fitted effect of over 45% in size
HCMV inh – qHTS Assay for inhibitors of the human cytomegalovirus (HCMV) | HFF cells, HCMV-luciferase reporter, 72 h; stronger effect = lower value | activity change, negative = inhibition, % at 57.5 µM | hit rate 4.5% among 410,000 | AID 1259415, 2018; in the data active = activity change below about -60%; inconclusive = no clear call, values can overlap the other calls; inactive = above about -39%
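Inhibition of viral replication was scored as loss of reporter luminescence in HFFs infected with HCMV-luciferase (MOI 1 PFU/cell) for 72 h; compounds tested at 2 doses, normalized to buffer and Salinomycin controls.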
Lassa entry inh – qHTS for Inhibitors of binding or entry into cells for Lassa Virus; Potency, µM (highest dose often 37.9 µM), most hits filed as inhibitors; Lassa virus pseudotype entry inhibition, cell reporter; hit rate 1.2% among 300,000; calls by dose curve; tested in HEK293 cells; also: nearly all actives have a fitted effect of over 50% in size
A number is an active result. The list is not random: actives were taken first. Their share in the collection is about 6.2%.

`Cc1ccc(-n2ncc(C(=O)NCCN3CCCC3)c2C2CCN(C(=O)OC(C)(C)C)CC2)cc1` gave FMDV inh inactive, HCMV inh inactive and Lassa entry inh inactive.
O=C(c1ccc(S(=O)(=O)N2CCCC2)cc1)N1CCN(c2cccc(Cl)c2)CC1 was read as Marburg entry inh inconclusive, FMDV inh inconclusive, HCMV inh inactive and Lassa entry inh inconclusive.
`Cc1ccc(CCNC(=O)Cn2cccc2)cc1` gave Marburg entry inh inactive, FMDV inh inactive, HCMV inh inactive and Lassa entry inh inconclusive.
CCn1nc(C)c(/C=C/C(=O)Nc2ccc(C)cc2C)c1C was read as Marburg entry inh inactive, FMDV inh inactive, HCMV inh -73 and Lassa entry inh inconclusive.
CC1=NOC(=O)/C1=C/c1ccc(N(C)C)cc1 was read as Marburg entry inh inactive, FMDV inh inactive, HCMV inh inactive and Lassa entry inh inactive.
Screening CCc1cccc2c(C(=O)CCl)c[nH]c12 returned Marburg entry inh inconclusive, FMDV inh 28µM, HCMV inh inactive and Lassa entry inh inactive.
CCOC(=O)C1(Cc2ccccc2C)CCCN(C(=O)COC)C1 (stereo not given) was read as FMDV inh inactive and HCMV inh inactive.
CCOC(=O)N1CCN(C(=O)CSc2nc3nc(C)cc(C)n3n2)CC1 was read as Marburg entry inh inactive, FMDV inh inactive, HCMV inh inactive and Lassa entry inh inactive.
For CCNC(=O)C1(C)CCN(C(=O)c2ccccc2F)C1 (stereo not given) the results were FMDV inh inactive and HCMV inh -98.
`Cc1cc2c(C)cc(=O)[nH]c2cc1NC(=O)CCl` gave Marburg entry inh inactive, FMDV inh inconclusive and HCMV inh inactive.
`CCCc1nnc2c(N(C)S(=O)(=O)c3ccc(C)cc3)nc3ccccc3n12` gave Marburg entry inh inactive, FMDV inh inactive, HCMV inh -69 and Lassa entry inh inactive.
Cc1ccc(OCCCC(=O)Nc2ccc(S(=O)(=O)N3CCOCC3)cc2)cc1 was read as FMDV inh inconclusive and HCMV inh -63.
`COc1ccc(OCC(=O)NNC(=O)c2cc3ccccc3o2)cc1` gave Marburg entry inh inactive, FMDV inh inactive, HCMV inh inactive and Lassa entry inh inactive.
`CC(=O)N1c2ccc(S(=O)(=O)NCCc3ccc(S(N)(=O)=O)cc3)cc2CC1C` (stereo not given) gave FMDV inh inactive and HCMV inh inactive.
Screening CCOc1ccc2nc(NC3=NC(C)(C)C=C(C)N3)nc(C)c2c1 returned Marburg entry inh inconclusive, FMDV inh inconclusive, HCMV inh inactive and Lassa entry inh inactive.
For Oc1ccc(Nc2nc(-c3ccc(Cl)cc3)nc3ccccc23)cc1 the results were Marburg entry inh inconclusive, FMDV inh inactive, HCMV inh -61.1 and Lassa entry inh inconclusive.
Screening NS(=O)(=O)c1ccc(NC(=O)CSc2nc3c(cnn3-c3ccccn3)c(=O)[nH]2)cc1 returned Marburg entry inh inconclusive, FMDV inh inactive, HCMV inh inactive and Lassa entry inh inconclusive.
CCOc1ccc(S(=O)(=O)Nc2nc3ccccc3nc2Cl)cc1 was read as FMDV inh inactive and HCMV inh inactive.
`O=C(NNC(=O)c1ccc([N+](=O)[O-])cc1)c1ccc(F)cc1` gave Marburg entry inh inactive, FMDV inh inactive, HCMV inh inactive and Lassa entry inh inactive.
For CCOc1ccc(OCc2cccc(C(=O)N3CCOCC3)c2)cc1 the results were Marburg entry inh inactive, FMDV inh inactive and HCMV inh inactive.
Screening O=C(Oc1cccc(C(=S)N2CCOCC2)c1)c1ccc([N+](=O)[O-])cc1[N+](=O)[O-] returned Marburg entry inh inactive, FMDV inh inactive, HCMV inh inactive and Lassa entry inh inactive.
`Cc1c2cnn(CC(=O)Nc3cccc(C(F)(F)F)c3)c(=O)c2c(C)n1Cc1ccccc1Cl` gave Marburg entry inh inconclusive, FMDV inh inactive, HCMV inh inactive and Lassa entry inh inactive.
Screening CNS(=O)(=O)c1cc(Cl)ccc1Sc1ccccc1C(=O)O returned Marburg entry inh inconclusive, FMDV inh inactive, HCMV inh inactive and Lassa entry inh inactive.
Screening Cc1ccc(C)c(N2CCN(C(=O)C3CCN(c4nc(C)cc(C)n4)CC3)CC2)c1 returned Marburg entry inh inconclusive, FMDV inh 18µM, HCMV inh inactive and Lassa entry inh inactive.
CC(=O)N1Cc2cc(C(=O)NCC(F)(F)F)nc(-c3cccc(-c4cccnc4)c3)c2[C@@H]1CCO was read as FMDV inh inactive and HCMV inh -81.
`CC1=Nc2cc(C(=O)NCCCN3CCN(C)CC3)ccc2Sc2ccc(C)cc21` gave FMDV inh inactive and HCMV inh inactive.
FC(F)(F)c1cccc(NC(=S)N(CCCN2CCCC2)Cc2cccn2Cc2ccc(Cl)cc2)c1 was read as Marburg entry inh inconclusive, FMDV inh 28µM, HCMV inh -67 and Lassa entry inh inconclusive.
For COc1ccc(-c2cc(C(=O)NCc3ccc(F)cc3)c3c(-c4ccc(F)cc4)[nH]nc3n2)cc1OC the results were FMDV inh inactive, HCMV inh -101 and Lassa entry inh inconclusive.
Cc1cc(C(=O)CSc2nc3ccc(Cl)cc3[nH]2)c(C)n1CC1CCCO1 (stereo not given) was read as Marburg entry inh 13µM, FMDV inh 14µM, HCMV inh -66 and Lassa entry inh inconclusive.
Screening CC(C(Sc1ccccc1N)c1ccccc1)[N+](=O)[O-] (stereo not given) returned FMDV inh inconclusive and HCMV inh -67.
`CCN1C(=O)/C(=C/C=C2\C=CN(CC)c3ccccc32)SC1=S` gave Marburg entry inh inconclusive, FMDV inh 13µM, HCMV inh inactive and Lassa entry inh inactive.
C/C(=N/NS(=O)(=O)c1ccc(C(C)C)cc1)c1ccncc1 was read as FMDV inh inactive and HCMV inh inactive.
`CCS(=O)(=O)N1CCc2cc(OC)c(OC)cc2C1` gave Marburg entry inh inactive, FMDV inh inactive, HCMV inh inactive and Lassa entry inh inactive.
Screening CCC(=O)Nc1ccc2c(c1)Cc1cc([N+](=O)[O-])ccc1-2 returned Marburg entry inh inactive, FMDV inh inactive, HCMV inh -86 and Lassa entry inh inconclusive.
`COc1ccc(NC(=S)N(CCCN2CCCC2)Cc2cccn2Cc2ccc(Cl)cc2)cc1Cl` gave FMDV inh inactive and HCMV inh -79.
For Cc1ccc(S(=O)(=O)CC(=O)Nc2ccccn2)cc1 the results were Marburg entry inh inactive, FMDV inh inactive, HCMV inh -63 and Lassa entry inh inactive.
Screening Cc1ccc(Nc2nc3ccccc3o2)cc1F returned Marburg entry inh inconclusive, FMDV inh inactive, HCMV inh inactive and Lassa entry inh inactive.
Screening COc1ccc(C2C(O)C(c3c[nH]c4ccccc34)=NN2C(=O)CCl)cc1 (stereo not given) returned Marburg entry inh 3.2µM, FMDV inh 18µM, HCMV inh -104 and Lassa entry inh inconclusive.
COCCC(=O)N1CCCC(CNS(=O)(=O)c2ccc(OC)cc2)C1 (stereo not given) was read as FMDV inh inactive and HCMV inh inactive.
For COc1ccc(OC)c(N/C=C/C(=C(C#N)C#N)N(C)C)c1 the results were Marburg entry inh inconclusive, FMDV inh inactive, HCMV inh -68 and Lassa entry inh inactive.
